TDP1 cell CPT = growth inhibition of DT40 Tdp1-/-;hTDP1 cells with camptothecin (screen for TDP1 inhibitors); actives 12% (n = 420,000); AID 686979; chicken DT40 Tdp1-/-;hTDP1 cells + 20 nM CPT, ATP luminescence, 48 h; Potency, µM (titrated, usually from 46.2 µM), hits mostly inhibitors; further: nearly all actives have a fitted effect of over 55% in size
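Chicken DT40 Tdp1-/- cells stably complemented with human TDP1 were seeded at 400 cells/well in medium containing 20 nM camptothecin, exposed to pin-transferred compounds, and grown at 37 °C for at least 48 hr. Viability was read as ATP luminescence.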
ALOX12 inh = blocks human arachidonate 12S-lipoxygenase; AID 1671190; Potency, µM (series often up to 108 µM), most hits filed as inhibitors; purified 12hLO, xylenol orange hydroperoxide absorbance; actives 1.1% (n = 580,000)
Target sequence (P18054 whole entry, looked up): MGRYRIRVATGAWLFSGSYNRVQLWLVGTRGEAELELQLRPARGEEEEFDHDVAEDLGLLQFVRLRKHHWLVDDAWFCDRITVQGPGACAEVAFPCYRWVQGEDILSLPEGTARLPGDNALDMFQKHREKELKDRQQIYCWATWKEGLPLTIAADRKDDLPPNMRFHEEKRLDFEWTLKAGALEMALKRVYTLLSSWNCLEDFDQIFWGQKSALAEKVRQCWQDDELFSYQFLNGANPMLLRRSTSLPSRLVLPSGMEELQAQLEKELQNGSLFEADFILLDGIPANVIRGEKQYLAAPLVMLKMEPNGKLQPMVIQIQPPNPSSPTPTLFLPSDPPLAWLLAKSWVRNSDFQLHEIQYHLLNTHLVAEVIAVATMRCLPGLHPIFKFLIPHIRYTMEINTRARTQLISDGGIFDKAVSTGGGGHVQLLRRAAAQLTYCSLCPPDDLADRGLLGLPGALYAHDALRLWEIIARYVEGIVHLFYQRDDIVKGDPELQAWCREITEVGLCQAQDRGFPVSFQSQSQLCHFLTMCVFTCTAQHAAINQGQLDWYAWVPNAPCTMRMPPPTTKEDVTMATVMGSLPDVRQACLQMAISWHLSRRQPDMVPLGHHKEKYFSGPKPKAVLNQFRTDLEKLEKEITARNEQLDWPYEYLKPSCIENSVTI
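Hydroperoxide product was detected by ferrous iron/xylenol orange as the 573 to 405 nm absorbance ratio. Arachidonic acid at 40 uM (final) was turned over for 30 min at room temperature by 150 nM human 12hLO, pH 7.0 Hepes buffer, after 15 min compound preincubation.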
HT1080-NT tox = kills 2HG-producing HT-1080-NT fibrosarcoma cells; Potency, µM (titrated, usually from 46.1 µM), usual class: cytotoxic; AID 686970; actives 1.6% (n = 360,000); HT-1080-NT fibrosarcoma viability, CellTiter-Glo ATP luminescence, 48 h;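 further: NT is the 2HG producing partner of a matched IDH1 knockdown line; nearly all actives have a fitted effect of over 55% in size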
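750 cells/well, RPMI + 5% FBS; 2 h settle, compound pin-transfer, 48 h at 37 degrees C. CellTiter-Glo 10 min RT, luminescence. Normalized to DMSO and media-only wells.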
DT40 TDP1 no CPT = qHTS for Inhibitors of human tyrosyl-DNA phosphodiesterase 1 (TDP1): qHTS in cells in absence of CPT; DT40 Tdp1-/- hTDP1 cells, no CPT, ATP luminescence, 48 h; Potency, µM (highest dose often 46.2 µM), actives largely listed as inhibitors; actives 15% (n = 420,000); AID 686978, 2013; further: nearly all actives have a fitted effect of over 55% in size
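Stably hTDP1-transfected Tdp1-null chicken DT40 cells were treated with library compounds minus camptothecin and grown for at least 48 hr at 37 °C, after which cellular ATP was quantified by luminescence.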
IL1B secr inh = inflammasome signaling inhibition, IL-1 beta readout; THP-1 LPS/ATP IL-1B secretion, AlphaLISA, 16 h; hits give low values; AID 743279; actives 4.7% (n = 360,000); activity change, % at 57.5 µM; in the data active means activity change below about -50%; inconclusive means mostly about -30% to -49%
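Secreted IL-1B measured by AlphaLISA bead assay after 16 h compound exposure of THP-1 cells; compounds (final up to 57.5 uM) added 1 h before LPS (250 ng/mL) and ATP (1.25 mM) stimulation; lower signal means less secretion.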
HT1080 IDH1KD tx = HT-1080 IDH1 knockdown cell toxicity (counter line); HT-1080 IDH1 knockdown viability, ATP luminescence, 48 h; Potency, µM (highest dose often 46.1 µM), actives largely listed as cytotoxic; actives 2% (n = 360,000); AID 686971
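After a 2 h attachment period, IDH1KD HT-1080 cells took pin-transferred compound for 48 h at 37 °C; ATP-based luminescence after 10 min room-temperature reagent incubation reported viability.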
Numbers stand for hits; . = inactive; ? = inconclusive; / = no result shown. The sample as a whole holds a higher share of hits than the screen did. Unless noted, the call rests on the fitted dose curve; in most records, active means well fitted curve in the direction sought with a large enough effect; inconclusive means small, poorly fitted or top-dose-only effect, or another doubt; inactive means no such curve, though single readings can be large; an effect the other way counts as inactive or inconclusive.

SMILES | TDP1 cell CPT | ALOX12 inh | HT1080-NT tox | DT40 TDP1 no CPT | IL1B secr inh | HT1080 IDH1KD tx
CCOC(=O)C1=C(C)Nc2ccccc2N=C1NC(=O)c1cccc(S(=O)(=O)N(C)C)c1 | . | . | . | . | . | .
O=C(Cn1ccc(=O)[nH]c1=O)N1CCN(Cc2ccccc2)CC(O)C1 (stereo not drawn) | / | . | / | / | / | /
CCOC(=O)C1CCCN(C(=O)c2ccc(F)c(Cl)c2)CC1 (stereo not drawn) | . | . | . | . | . | .
CCc1ccc(N2CC(C(=O)OCC(=O)N(CC)c3c(N)n(Cc4ccccc4)c(=O)[nH]c3=O)CC2=O)cc1 (stereo not drawn) | . | . | . | . | . | .
COc1cc(CNc2ncnc3c2ncn3[C@H]2CN(Cc3ccc(Cl)cc3)C[C@@H](CO)O2)cc(OC)c1OC | 23µM | . | . | 16µM | . | .
Nc1cc(OC(=O)c2cccs2)nn1S(=O)(=O)c1ccccc1 | . | . | . | . | . | .
Cc1ccc(SCC(=O)Nc2ccc(S(=O)(=O)Nc3nccs3)cc2)cc1 | ? | . | . | 3.7µM | . | .
Cc1ccc(S(=O)(=O)CNC(=S)c2cccc(Cl)c2)cc1 | . | 10µM | . | ? | . | .
COc1ccc(NC(=O)c2ccc(-c3c(C)noc3C)c3ccoc23)cn1 | ? | ? | ? | ? | . | .
COc1cc(NC(=O)Nc2cccc(-c3noc(C)n3)c2)cc(OC)c1OC | ? | . | / | 23µM | / | /
Cc1cccc(CCN2CCc3[nH]cnc3C2C(=O)O)n1 (stereo not drawn) | / | . | / | / | / | /
O=C(COc1ccccc1)N1CCOC[C@H](Oc2ccc(C(F)(F)F)cc2)C1 | / | . | / | / | / | /
COc1ccc([C@H]2CC(=O)C=C(c3ccc(Oc4ccccc4)cc3)C2)cc1OC | 10.3µM | . | . | 23.1µM | . | .
Cc1cccc(N2CCN(C(=O)c3c(-c4ccccc4)noc3C)CC2)c1C | 2.9µM | . | 1.2µM | 1.5µM | . | 1.3µM
NC(=O)[C@H](Cc1cccs1)NC(=O)C1=C[C@@H](NC(=O)NC2CCCCC2)[C@@H](O)[C@H](O)C1 | / | . | / | / | / | /
O=C(N/N=C/c1cccnc1)c1cccc(Cl)c1 | . | . | . | . | . | .
CC(C)Cn1c(N)c(C(=O)COC(=O)c2ccccc2C(=O)c2ccccc2)c(=O)n(C)c1=O | 16µM | . | . | 9.2µM | . | .
Cn1cc(Br)c(C(=O)NC2CCCCC2)n1 | . | . | . | . | . | .
O=C(CC1CCCC1)NCCc1noc(Cc2ccccc2)n1 | / | . | / | / | / | /
O=C(COc1ccccc1)NNc1c2ccccc2nc2ccccc12 | ? | . | . | 13µM | . | ?
CC(=O)N1CC2([N+](=O)[O-])CN(C(C)=O)CC([N+](=O)[O-])(C1)C2(C)C | . | . | . | . | . | .
O=C(Nc1ccccc1C(=O)NC(Cc1ccccc1)C(=O)NC1CCCCCC1)c1ccccc1 (stereo not drawn) | ? | . | . | 23.1µM | . | .
S=C(NCCCc1cnc[nH]1)NCCCN(Cc1ccc(Cl)cc1)c1ncc(Br)cn1 | 13µM | / | / | 7.9µM | / | /
O=C(CCl)Nc1ccc(S(=O)(=O)Nc2nccs2)cc1 | ? | . | ? | ? | ? | 13µM
COc1ccc(Cl)cc1C(=O)N1CCC2(CC1)CC(=O)c1ccccc1O2 | ? | ? | . | ? | ? | .
SMILES | TDP1 cell CPT | ALOX12 inh | HT1080-NT tox | DT40 TDP1 no CPT | IL1B secr inh | HT1080 IDH1KD tx
COc1ccccc1C(=O)Nc1ccccc1N1CCN(C(=O)c2ccc(Cl)cc2)CC1 | 15µM | . | . | 16µM | . | .
Cc1ccc2c(n1)sc1c(-c3ccc(Br)cc3)c(C#N)c(N)nc12 | ? | ? | . | 18µM | . | .
COc1ccc(NC(=O)C(NS(=O)(=O)c2cccc3nsnc23)C(C)C)cc1 (stereo not drawn) | . | . | / | . | / | /
CCOC(=O)c1cccn1C1C(=O)N(Cc2ccc(Cl)nc2)c2ccccc21 (stereo not drawn) | / | . | / | / | / | /
CCN(CC)S(=O)(=O)c1ccc(N2CCN(c3ccccc3O)CC2)nc1 | ? | . | ? | 21µM | . | .
NNC(=O)CNC(c1ccccc1)c1cc(Br)ccc1N (stereo not drawn) | . | . | . | . | -72 | ?
COc1cc(OC)c(NC(=O)CCc2nc(C3=CCN(Cc4cccc(Cl)c4)CC3)no2)cc1Cl | 23.1µM | . | / | 8.2µM | / | /
O=C(Nc1c(F)cccc1F)c1ccc2c(c1)CCN2S(=O)(=O)c1ccccc1 | ? | . | . | . | -67 | .
CCOC(=O)C1CCN(C(=O)c2cc3ccc4ccc(C)[nH]c4c3n2)CC1 | 18.4µM | . | / | 20.6µM | / | /
Cc1cc(=O)[nH]c2ccc(Cl)cc12 | . | . | . | . | . | .
CN(C)CCCN(C(=O)c1cc(-c2cccs2)nc2ccccc12)c1nc2c(F)cccc2s1 | ? | . | ? | . | -74 | ?
CCOC(=O)C(C(=O)OCC)c1cc(Br)c2noc3c2c1C(=O)c1ccccc1-3 | 3.66µM | ? | 9.2µM | 2.59µM | -88.8 | 11.6µM
CCCCCn1c(=O)c(C(=O)c2ccccc2)nc2ccccc21 | ? | . | . | 23.1µM | . | .
O=C1CCN(S(=O)(=O)c2ccc(F)cc2)C(c2ccccc2)C1 (stereo not drawn) | / | . | / | / | / | /
CC(c1ccccc1)N1Cc2cc(NC(=O)c3ccccc3)ccc2OCC1=O (stereo not drawn) | / | . | / | / | / | /
O=C(c1cc(C2CC2)nc2ccc(Br)cc12)N1N=C(C(F)F)CC1(O)C(F)F (stereo not drawn) | 16.4µM | . | ? | 16.4µM | ? | .
NC(=O)c1ccc(N(C(N)=O)c2c(F)cccc2F)nc1-c1ccc(F)cc1F | / | . | / | / | / | /
COc1ccc(CC(=O)Nc2ccc3c(c2)C(=O)N(CCC(=O)O)C3=O)cc1 | . | . | . | . | . | .
CNCCCOc1cc(C)cc(C)c1C | ? | . | . | ? | . | .
O=C1NC[C@@H](CCCCN2C[C@H](Cc3ccccc3)N(CCC3CCCCC3)C(=O)C2=O)N(CCc2ccccc2)C1=O | ? | ? | ? | ? | -51 | ?
O=C(Nc1cccc(F)c1)N1CC[C@@]2(CCCN(C(=O)c3csnn3)C2)C1 | . | . | / | . | / | /
O=C(NC(=O)N1CCN(c2ccc([N+](=O)[O-])cn2)CC1)c1c(Cl)cccc1Cl | 9.2µM | / | . | ? | / | .
CC(=NNC1=NCCN1)c1cn(C2=NCCN2)nc1C | . | . | . | . | . | .
O=C(COc1ccccc1-c1ccccc1)NCc1cccc(Cl)c1 | 20.6µM | . | . | ? | . | .
CSCCOC(=O)COc1ccc(/C=N/NC(=O)c2nn(C)cc2Cl)cc1 | . | . | . | ? | -69 | .
COc1ccc(C(=O)NCCc2c[nH]c3ccc(OC)cc23)cc1 | . | . | . | . | . | .
Cc1ccccc1NC(=O)COc1ncnc2ccccc12 | / | . | / | / | / | /
